Many of the other results were omitted from the sample, so hits are more common in it than they were.
fixLJ activator – B. multivorans fixK reporter activation; B. multivorans fixK-promoter GFP reporter, 18 h; active compounds read high; z-score (test concentration not listed); hit rate 0.3% among 29,000; AID 1918990;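 active = replicate mean overnight rise in green fluorescent reporter signal, 3 or more SD over negative controls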
* marks the source's active call; other numbers are inactive results.

SMILES	fixLJ activator
CCCCN(CC)CCCNC(=O)Cn1ncc2c3ccccc3n(Cc3ccccc3F)c2c1=O	-1.6
Cc1[nH]nc(-c2ccc(S(=O)(=O)N3CCC4CNCC43)o2)c1C (stereo not given)	0.6
O=C(Cn1ncc2c3ccccc3n(Cc3ccc(Cl)cc3)c2c1=O)NCc1cccs1	8.2*
COc1ccc(OCC2CCCN(C(=O)C3CCN(C(C)=O)CC3)C2)cc1 (stereo not given)	2.1
CCc1ccc(C2Sc3ccccc3NC3=C2C(=O)c2ccccc23)cc1 (stereo not given)	3.3*
COCCNC(=O)CCn1c(=O)c2cc(OC)c(OC)cc2n(CC(=O)Nc2ccccc2C)c1=O	0.19
Cc1nnnn1CCC(=O)NC1CCN(c2ncccc2C#N)CC1	-0.61
COc1cc(OC)c(NC2=C(c3ccc(C(F)(F)F)cc3)C(=O)c3ccccc32)cc1Cl	-0.77
Cn1c2ccccc2c2cnn(CC(=O)NCc3ccc(Cl)cc3)c(=O)c21	-1.9
CC(C)c1ccc(/C=C(\C#N)c2nc(-c3ccc(O)cc3)cs2)cc1	8.4*
O=C(O)c1ccc(NCc2nc3ccccc3n2CCOc2ccccc2Cl)cc1	0.09
Cc1cccc(N2CCN(S(=O)(=O)c3cc(Cl)ccc3Cl)CC2)c1C	0.22
C=CCC(CC=C)(CNC(=O)C(=O)Nc1cccc(C(F)(F)F)c1)c1ccccc1	3.7*
O=S(=O)(c1ccccc1)c1nc(-c2ccccc2Cl)oc1N1CCCCCC1	3.2*
COc1ccccc1NC(=O)c1cc2c(C)nn(-c3ccccc3)c2s1	0.48
COc1ccc2nc(NS(=O)(=O)c3ccc(C)cc3)c(Nc3cc(Cl)ccc3OC)nc2c1	-4.1
Cc1cc(C(=O)N2CCOC3(CCN(C4CCSC4)CC3)C2)no1 (stereo not given)	-3.1
COc1ccccc1-c1nc(S(=O)(=O)c2ccc(Cl)cc2)c(N2CCCCCC2)o1	-0.45
CCc1ccc(-c2c(-c3ccccc3)ncn2CCN2CCNC2=O)o1	-1
Cc1cccc(NC(=O)CCC2CCN(C(=O)CCCc3cn[nH]c3)CC2)c1	1.4
O=C(CCCOCc1ccccc1)N1CC2NCCOC2C1 (stereo not given)	-0.67
CN(Cc1noc(C2CCC2)n1)C(=O)c1scc2c1CCCC2	-0.09
O=C(Cn1ncc2c3ccccc3n(Cc3ccc(F)cc3)c2c1=O)NCCC1=CCCCC1	-0.48
COc1ccccc1NC(=O)CSc1oc(-c2cccs2)nc1S(=O)(=O)c1ccc(Br)cc1	-1.6
CCn1c(C2CCCN(CC(C)=Cc3ccco3)C2)nn(C)c1=O (stereo not given)	-1.1
SMILES	fixLJ activator
CC(C)c1ccc(C2Sc3ccccc3NC3=C2C(=O)c2ccccc23)cc1 (stereo not given)	2.6
COc1ccc(-c2cc(C(=O)Nc3ccc4c(c3)OCO4)no2)cc1	-2.9
CCC1C=CCN1C(=O)c1ccc2c(c1)[nH]c(=O)n2C1CCC(O)CC1 (stereo not given)	0.15
Cc1ccc(-c2nn(-c3ccccc3)c3c2cnc2ccccc23)cc1C	-2.4
CS(=O)(=O)N1CCCC(CNC(=O)CCc2cn3ccccc3n2)C1 (stereo not given)	-0.31
Cc1cc(C)c(Cn2c3ccccc3c3cnn(CC(=O)NC4CCCCCC4)c(=O)c32)c(C)c1	1.5
COc1ccc(OC)c(Nc2nc3ccccc3nc2-n2nc(C)cc2C)c1	-0.33
Cc1ccc(S(=O)(=O)N2CCC(O)C(C(=O)O)C2)cc1F (stereo not given)	0.38
N#Cc1ccc(C(=O)N2CCc3c(nc(-c4cccnc4)[nH]c3=O)C2)cn1	-0.59
COc1ccc(CN2COc3ccc4c(-c5ccccc5)cc(=O)oc4c3C2)cc1	3.7*
COCC(=O)Nc1ccc(NC(=O)Cc2ccccc2)cc1OC	-1.2
COc1ccc(NCc2nc3ccccc3n2CCOc2ccccc2C)cc1	1
CCOc1ccc(NC(=O)CC2C(=O)N(c3cccc(C)c3)C(=O)N2CCC2=CCCCC2)cc1 (stereo not given)	3*
Cc1ccccc1NC(=O)c1sc2nc3c(cc2c1N)CN(Cc1ccccc1)CC3	0.8
Cc1nc2c(c(N(C)C)n1)CCN(C(=O)c1cc3ccccc3[nH]c1=O)C2	-0.98
Cc1ccc(C)c(Cn2c3ccccc3c3cnn(CC(=O)NCCC4=CCCCC4)c(=O)c32)c1	-0.36
Cc1ccc(C(=O)N2CCC3(CC2)OCCc2c3[nH]c3ccccc23)cn1	0.1
CCN(CC)CCNC(=O)Cn1ncc2c3ccccc3n(Cc3ccc(Cl)cc3)c2c1=O	3.5*
COc1ccccc1CCNC(=O)CCc1c(C)c2cc3c(C)c(C)oc3cc2oc1=O	0.85
Cc1noc(C)c1CN1CCc2c(C(=O)NC(C)C)csc2C1	0.33
CN(Cc1cc(-c2ccncc2)no1)C(=O)Nc1ccccc1	-0.14
CC(C)(C)C1CCC(C(=O)NC2COCC2Cc2ccncc2)CC1 (stereo not given)	-0.67
CCc1ccc2ncc3c(-c4ccccc4)nn(-c4ccccc4)c3c2c1	3.3*
COc1ccc(-c2nn(-c3ccccc3)cc2C(=O)Nc2ccccc2OC)cc1	4.6*
O=c1oc2c3c(ccc2c2ccccc12)OCN(Cc1ccccc1Cl)C3	0.8
SMILES	fixLJ activator
CCCCN(CC)CCCNC(=O)Cn1ncc2c3ccccc3n(C)c2c1=O	-1.8
CNc1nc(C)cc(N2CCCC3(CCC(=O)N(CCC(C)C)C3)C2)n1 (stereo not given)	0.02
CCc1ccc2occ(CC(=O)Nc3nnc(SC)s3)c2c1	-0.26
CCOc1ccc2[nH]c(=O)c(-c3nccn3CC3CCOCC3)cc2c1	0.5
CCc1ccc2occ(CC(=O)Nc3ccc(C)c(C)c3)c2c1	3.4*
CC1(C)C2CCC(CNC(=O)CCC3NC(=O)NC3=O)C1C2 (stereo not given)	-1.6
COC(=O)Cc1c(C)c2ccc3c(c2oc1=O)CN(Cc1ccc(C)cc1)CO3	1.4
CCC(=O)N1CCN(Cc2ccc(C(C)=O)cc2)C2CS(=O)(=O)CC21 (stereo not given)	0.46
COCCNC(=O)CCCn1c(=O)c2cc(OC)c(OC)cc2n(CC(=O)Nc2ccc(F)cc2)c1=O	0.67
O=C(NCCSc1ncn[nH]1)[C@@]12CCC(N3CCOCC3)C[C@H]1CCNC2 (stereo not given in full)	-0.98
CCC(NC(C)C)C(O)c1ccc(O)c(O)c1 (stereo not given)	8.2*
CCCN(CCO)C(=O)c1ccc(-c2cccc(C#N)c2)cc1	0.14
COCCCCCC(=O)N1CC2CCC(C1)N(Cc1cscn1)C2=O (stereo not given)	0.87
O=C(O)c1ccc(NC(=O)c2cn(-c3ccccc3)nc2-c2ccc(Br)cc2)cc1	-0.52
Cc1cccn2c(F)c(C(=O)NC3CCN(C4CCOCC4)CC3)nc12	1.6
CN(Cc1c(C(=O)N2CCCCC2)nc2sccn12)CC1CCCO1 (stereo not given)	-0.47
CC[C@H](NC(C)C)[C@H](O)c1ccc(O)c2[nH]c(=O)ccc12	-0.68
COC1CCN(C(=O)NCc2ccc(C(=O)N3CCCC3)cc2)C1 (stereo not given)	0.45
CCN(CC)c1ccc2cc(-c3nnc(-c4cccc(Cl)c4)o3)c(=O)oc2c1	-8.9
CC1CCc2noc(NC(=O)c3ccccc3[N+](=O)[O-])c2C1 (stereo not given)	3.6*
CCc1ccc(OCC(=O)Nc2c(C(=O)c3ccccc3)oc3ccccc23)cc1	-1.9
Cc1nc2ccc(CC(=O)N3CC(C(=O)O)C(C4CC4)C3)cc2[nH]1 (stereo not given)	-1.1
Cc1cc2c(c3oc(=O)c4ccccc4c13)CN(Cc1ccc(F)cc1)CO2	5.3*
Cc1cc(C)cc(NC2=C(c3ccccc3)C(=O)c3ccccc32)c1	4*
Cc1cc(NC(=O)C2CCCN(S(=O)(=O)c3ccc(Br)s3)C2)ccc1Br (stereo not given)	-1.1
O=C(Nc1cccc2cccnc12)c1ccccc1[N+](=O)[O-]	-2
O=C1c2ccccc2-c2onc3c(NCCO)cc(NC4CCCCC4)c1c23	-1.7
